# Whole data set: some 33,000 sequences, median “E-score (-0.5 to 0.5)” near -0.016, cut for the highest 2% near 0.32. This excerpt belongs to a sample that is enriched for the highest values.
# Target: T1, Stp1 (UniProt B3LFK1)
# T1 sequence: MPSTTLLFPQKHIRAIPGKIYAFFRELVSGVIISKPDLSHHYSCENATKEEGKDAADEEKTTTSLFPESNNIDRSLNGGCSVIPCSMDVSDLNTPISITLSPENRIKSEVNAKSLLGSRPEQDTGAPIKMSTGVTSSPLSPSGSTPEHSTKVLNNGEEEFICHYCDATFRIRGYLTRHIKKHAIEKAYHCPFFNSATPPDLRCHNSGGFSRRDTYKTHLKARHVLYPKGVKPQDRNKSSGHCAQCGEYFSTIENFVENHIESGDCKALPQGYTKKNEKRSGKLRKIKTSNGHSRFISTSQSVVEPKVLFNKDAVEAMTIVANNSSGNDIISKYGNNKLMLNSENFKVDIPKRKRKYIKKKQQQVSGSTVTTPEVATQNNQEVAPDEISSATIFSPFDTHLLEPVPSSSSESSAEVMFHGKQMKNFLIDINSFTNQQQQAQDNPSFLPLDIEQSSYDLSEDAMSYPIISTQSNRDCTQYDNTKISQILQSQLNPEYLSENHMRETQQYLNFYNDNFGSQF
# Experiment: PBM E-score (8-mer binding enrichment) (E-score (-0.5 to 0.5)); higher = stronger / more preferred TF binding
# Details: protein concentration: 200 nM; construct: GST-full length
# Summary of the method: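 E-scores (a modified Wilcoxon-Mann-Whitney statistic) were assigned by the Universal PBM Analysis Suite to every ungapped eight-base word pooled with its reverse complement. The input came from universal all-10-mer Agilent arrays made double-stranded by primer extension and probed with GST-tagged yeast transcription factors at about 100-200 nM. Fluorescent anti-GST detected bound protein, and masliner normalised the scans.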
row,Sequence,PBM E-score
1,AGTTCATG,0.0464
2,CGGCGCGA,0.477
3,GCACGAAA,0.326
4,GTTGAATA,0.0719
5,CCGGCAGC,-0.063
6,CCTGCGGA,0.0839
7,CGGCACGC,0.437
8,ACTTAAAT,0.0505
9,AAGACGGT,-0.169
10,AATAAGCC,0.0484
11,CGAGTCGA,-0.00477
12,CAGCAATG,-0.194
13,AGTGGCAA,0.162
14,AACTGCGG,0.173
15,GCGCCCCA,0.353
16,TAGCAGGA,-0.226
17,AGGCACAT,0.276
18,CTGGCGCA,-0.0136
19,ACACGGAT,0.315
20,AACCGTGG,-0.00732
21,AACGCCCA,0.122
22,CACGAGGC,0.415
23,CCTAAGCC,-0.355
24,ATAGCGCC,0.357
25,AAGCGCCG,0.465

row,Sequence,PBM E-score
1,CAAGGCTA,0.275
2,AGCCTTCA,0.108
3,AAACTGGT,-0.0925
4,GATGTGCC,0.185
5,CGCATCGA,0.0903
6,ACGACCGT,-0.11
7,ATCGGCAT,0.238
8,CCGGCAAG,-0.0231
9,CGCCGTAC,0.487
10,GCTACACC,-0.0559
11,ACGCGGTA,0.0505
12,TAAGTCGA,-0.123
13,AGGCGCGC,0.308
14,AGGGCACC,0.0197
15,AGACCTCG,-0.157
16,ACGTTAAT,0.112
17,AACGGGGA,-0.0385
18,AAGAACGC,0.185
19,CCCGGCGC,0.121
20,ACAACTAT,0.0651
21,CCCGCACC,-0.149
22,CTGCCGTA,0.343
23,AATGCCTC,0.308
24,CTCTTAGC,0.0466
25,AGTGCCGA,0.322

row,Sequence,PBM E-score
1,ACCGGCAC,0.301
2,CAAGCGCG,0.124
3,CCCCGTCA,-0.177
4,TGCGCGCA,0.133
5,ATGGAAAC,-0.0997
6,ACACGCCC,-0.181
7,CCCCCGTA,-0.238
8,ATGCCTCC,-0.0159
9,ATCATTCG,0.119
10,ATGCCTTA,0.236
11,CTGTGCGA,-0.0295
12,AATTTGCA,-0.0371
13,ATGTCGCA,0.0188
14,GCGCCCTA,0.342
15,CTGCCGTC,0.299
16,AGTCGCCG,0.369
17,CGCCTCAC,0.395
18,ACGGGGCT,-0.161
19,ACGCCGCG,0.473
20,ACGGTGCG,0.173
21,GACACGCC,0.105
22,GAGGCAGC,0.0343
23,ATCCGTAG,0.112
24,ACCTATCG,0.0549
25,CACGTGCG,0.272

row,Sequence,PBM E-score
1,CAGCGGCG,0.34
2,CGAACGTA,-0.0114
3,CCCGCGTA,-0.0603
4,ACACCGCG,0.0308
5,CCGACTTA,0.0516
6,CATGCAAA,0.112
7,AAAGGCGA,0.0862
8,ACCGGCTC,-0.0667
9,CGTTGACA,0.0374
10,AACCGTAT,-0.0259
11,ATAGGCGA,-0.0945
12,AACCTGTC,-0.17
13,CTATGCTA,-0.0393
14,AGTTTTGC,0.203
15,AAAGCCGC,0.369
16,ACCAAGTG,-0.0911
17,TGTGCCAA,0.117
18,CCTAGCTC,-0.268
19,GTGGTCTA,-0.307
20,ATGTGCGG,0.213
21,AATGGCAT,0.356
22,AGCGGCGA,0.386
23,AAGAAGCC,0.232
24,ACAAGGCC,-0.026
25,ATTGGCGC,0.189

row,Sequence,PBM E-score
1,CCATTGCC,0.0367
2,CTGAGGTA,-0.0424
3,AGGCGTCA,0.172
4,ACGGCTCG,0.444
5,CCACGTGC,0.215
6,ATCGTTCG,0.0636
7,AGAGCGGC,0.307
8,ATGAGGCA,0.332
9,AATAGAGG,-0.00072
10,CATACGGG,0.224
11,AGCCCACT,-0.203
12,CAGCAGTA,-0.0846
13,ATGAGGCG,0.35
14,AGCGGCAC,0.457
15,AGCCAGCA,-0.297
16,GCCGCACC,0.449
17,GACGGAAC,-0.0397
18,GGGAGGCA,0.00612
19,AAAACGGC,0.403
20,CCTCGCAG,-0.0486
21,TGAGAAAA,0.116
22,CTGGGTGA,-0.229
23,TCGCCGAA,0.105
24,TGCGCTAA,-0.0463
25,CGCGCCTC,0.377

row,Sequence,PBM E-score
1,ACACACGG,0.356
2,ACGCGCGC,0.289
3,CGGCACTC,0.365
4,GCCGTAAA,0.369
5,CCCAACCC,-0.174
6,AGTAACGC,0.192
7,CAATACGC,0.175
8,GATCGCAA,0.0331
9,GCCCCTAA,-0.229
10,CTGAAGGC,-0.14
11,ATCGAGTG,0.141
12,AGGCACGG,0.397
13,GGCGCCTA,0.362
14,AGTCCTTG,-0.0837
15,CCACGCCG,0.34
16,AGCCGGCA,0.0341
17,AGTCGATC,-0.128
18,GCGATCAA,-0.0307
19,GACGGGGC,0.143
20,GGGCGTTA,0.206
21,ATGCGGGC,0.0547
22,AGAACGCT,-0.11
23,AAGCGGCA,0.455
24,CGCGCCAC,0.286
25,AAAGGACC,0.0732

row,Sequence,PBM E-score
1,GGGCGCCC,0.255
2,ACGCGGGA,0.0444
3,GCTAAAGA,0.0376
4,TATCGAGA,-0.0215
5,CCAGCGGC,0.256
6,GGCGCGCC,0.423
7,ACAGCGCC,0.249
8,AGGCGCCT,0.383
9,CGGACCGA,0.0676
10,CCAACGGC,0.316
11,CGCCTCGC,0.394
12,ACATAGTC,-0.0859
13,ATCGGCGG,0.262
14,TTCAACAA,0.167
15,AGGGTCAT,-0.233
16,CCCACACC,-0.0557
17,ACCGTAAA,0.0391
18,GGGGCAGA,-0.0961
19,ATTGTGCG,0.161
20,GGAGCACC,-0.188
21,ACGTGTCA,-0.0154
22,AGCAGGCT,-0.098
23,ATTACTTC,-0.0579
